Values joined by “and” are separate entries in the source; they are usually repeats but may differ in a detail not shown here. Identical values can stand only once. Active and inactive are the calls of the source. Unless noted, the rule behind the calls is not given here.
Assays:
[1] = HepG2 liver cancer cell viability effects, profiling panel, resazurin fluorescence, 24 h, PK04 Diversity Set (AID 1172); conditions: higher = more signal; note: test concentration not given here
[2] = basal S. cerevisiae growth modulation, no modifier, primary screen, OD600, strain BY4716, 24 h, basal condition (AID 1173); conditions: OD600, 24 h, higher = more signal, called active from +8 up or from −8 down
[3] = MM1S myeloma cell viability, profiling panel, resazurin fluorescence, basal, 24 h, PK04 Diversity Set (AID 1174); conditions: higher = more signal, called active from +8 up or from −8 down;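 note: MM1S multiple myeloma cell line; test concentration not given here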
[4] = target: Dihydroorotate dehydrogenase (quinone), mitochondrial (Plasmodium falciparum (isolate 3D7)) (UniProt Q08210); experiment: PfDHODH enzyme inhibitors, primary screen, biochemical, C-terminal His tag, absorbance 600 nm (AID 1175); conditions: DCIP absorbance 600 nm, higher = more signal, called active from +8 up or from −8 down;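 note: recombinant parasite enzyme with a five histidine tag at its C terminus; test concentration not given here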
Chain of Dihydroorotate dehydrogenase (quinone), mitochondrial (Plasmodium falciparum (isolate 3D7)) (Q08210 whole entry, looked up): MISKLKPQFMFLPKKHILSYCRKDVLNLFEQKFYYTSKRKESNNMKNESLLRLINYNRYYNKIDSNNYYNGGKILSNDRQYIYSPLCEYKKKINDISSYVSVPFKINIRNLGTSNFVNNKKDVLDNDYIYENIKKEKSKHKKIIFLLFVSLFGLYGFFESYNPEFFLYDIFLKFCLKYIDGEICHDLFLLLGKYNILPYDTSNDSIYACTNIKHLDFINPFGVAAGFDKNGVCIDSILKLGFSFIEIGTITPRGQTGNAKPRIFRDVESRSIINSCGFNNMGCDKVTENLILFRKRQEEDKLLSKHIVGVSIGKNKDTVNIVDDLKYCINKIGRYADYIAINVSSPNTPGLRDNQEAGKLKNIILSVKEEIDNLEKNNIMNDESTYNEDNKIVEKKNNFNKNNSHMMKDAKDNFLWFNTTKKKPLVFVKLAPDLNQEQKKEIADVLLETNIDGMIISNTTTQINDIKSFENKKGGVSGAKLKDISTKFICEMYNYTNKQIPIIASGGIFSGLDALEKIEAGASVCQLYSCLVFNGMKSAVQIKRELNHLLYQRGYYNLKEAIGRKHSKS

[5] = P. aeruginosa biofilm formation inhibitors, primary screen, strain PAO1, LB-PBS medium, absorbance 600 nm (AID 1176); note: test concentration not given here; conditions: P. aeruginosa PAO1 growth/biofilm, A600, 12 h; higher = more signal
[6] = S. cerevisiae RM11-1a growth modifiers, primary screen, strain RM11-1a, OD600, basal, 24 h (AID 1177); conditions: OD600, 24 h, higher = more signal, called active from +8 up or from −8 down;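 note: cultures grown under basal conditions with no added stressor; test concentration not given here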
[7] = E. coli acrAB mutant growth effects, primary screen, E. coli filamentation inducers, strain DRC39, OD650, 24 h (AID 1178); conditions: higher = more signal, called active from +8 up or from −8 down;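 note: growth measured as culture turbidity by optical density at 650 nm; test concentration not given here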
[8] = E. coli acrAB mutant growth effects, primary screen, E. coli filamentation inducers, strain DRC39, OD650, 48 h (AID 1179);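 note: screen aims at cell division blockers that make cells filament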; conditions: E. coli DRC39 delta-acrAB growth, higher = more signal, called active from +8 up or from −8 down
[9] = RPMI8226 myeloma cell viability, profiling panel, resazurin fluorescence, basal, 24 h, PK04 Diversity Set (AID 1180); conditions: higher = more signal;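 note: RPMI8826 multiple myeloma cell line at 5000 cells per well; test concentration not given here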
[10] = target: E3 ubiquitin-protein ligase XIAP (Homo sapiens) (UniProt P98170); experiment: XIAP binders, primary screen, biophysical, small-molecule microarray, fluorescence 635 nm (AID 1181); conditions: small-molecule microarray binding, higher = more signal;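 note: score merges 667 nm emission and signal to noise over triplicate slides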
Chain of E3 ubiquitin-protein ligase XIAP (Homo sapiens) (P98170 whole entry, looked up): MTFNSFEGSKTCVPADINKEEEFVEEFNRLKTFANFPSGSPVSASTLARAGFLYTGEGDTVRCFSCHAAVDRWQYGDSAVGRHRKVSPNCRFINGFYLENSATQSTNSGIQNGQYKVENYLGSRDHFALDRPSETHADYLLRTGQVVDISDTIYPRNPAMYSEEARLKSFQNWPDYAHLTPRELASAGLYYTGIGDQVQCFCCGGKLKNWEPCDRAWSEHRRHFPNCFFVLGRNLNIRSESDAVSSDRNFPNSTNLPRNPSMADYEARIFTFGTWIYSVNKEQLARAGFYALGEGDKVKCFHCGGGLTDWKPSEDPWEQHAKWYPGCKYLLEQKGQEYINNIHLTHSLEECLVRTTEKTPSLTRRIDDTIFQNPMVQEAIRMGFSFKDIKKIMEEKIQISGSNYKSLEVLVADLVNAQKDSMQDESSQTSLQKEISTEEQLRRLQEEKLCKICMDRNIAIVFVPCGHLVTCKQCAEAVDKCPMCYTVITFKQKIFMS

Row | Structure (SMILES) | z-score [1] | z-score [2] | z-score [3] | composite z-score [4] | z-score [5] | z-score [6] | z-score [7] | z-score [8] | z-score [9] | composite z-score [10]
1 | C=CCN(C(=O)C(c1cccs1)N(CCOCCO)C(=O)/C=C\C(=O)O)C(C)(C)C (stereo not given) | -0.403 and -0.304 | -0.655 (inactive) and -0.25 (inactive) | -0.102 (inactive) and 0.0032 (inactive) | -2.84 (inactive) and -0.333 (inactive) | -0.497 (inactive) | 0.432 (inactive) and 0.467 (inactive) | 1.15 (inactive) and 1.46 (inactive) | 1.61 (inactive) and 1.68 (inactive) | -0.0043 and -0.146 | 0.0428 and 0.704
2 | CC(CO)N1C(=O)[C@@H]2C3C(=O)OCCC=C[C@H]3OC23C=CCN(Cc2ccccc2)C(=O)[C@@H]13 (stereo not given in full) | 0.278 and -0.0236 | 1.35 (inactive) and -1.28 (inactive) | 0.533 (inactive) and 0.868 (inactive) | 0.113 (inactive) and -2.83 (inactive) | -1.35 (inactive) and -0.0684 (inactive) | 1.57 (inactive) and -0.214 (inactive) | 0.748 (inactive) and 0.632 (inactive) | 0.453 (inactive) and 0.309 (inactive) | 0.252 and 0.693 | -0.196 and 0.194
3 | C[C@@H](c1ccccc1)N1C(=O)[C@H]2[C@H]3[C@H](O)[C@H](O)CC(=O)[C@@H]3CC[C@H]2C1=O | -0.7 | -1.05 (inactive) | 0.295 (inactive) | -1.59 (inactive) | 0.377 (inactive) | -2.9 (inactive) | -0.579 (inactive) | -0.954 (inactive) | -0.62 | -0.163
4 | Cc1ccc(S(=O)(=O)N[C@H]2COC(=O)[C@@H](C)COC(=O)[C@H](C)NC(=O)CC=C[C@H]2C)cc1 | 0.949 | -0.878 (inactive) | 0.799 (inactive) | -0.0791 (inactive) | -0.814 (inactive) | -0.233 (inactive) | 0.45 (inactive) | -0.166 (inactive) | 1.23 | -0.43
5 | C=C[C@H](OC)[C@@H](O)c1ccc(OCCO)cc1 | -0.843 and 0.501 | -0.43 (inactive) and -1.55 (inactive) | -0.887 (inactive) and 0.51 (inactive) | -0.0113 (inactive) and -0.134 (inactive) | 0.0123 (inactive) and 1.37 (inactive) | 0.952 (inactive) and -0.0987 (inactive) | -0.258 (inactive) and 1.78 (inactive) | -0.366 (inactive) and 1.8 (inactive) | -1.28 and 1.05 | -0.206 and -0.352
6 | COC(=O)C1=C(C)N(Cc2ccccc2)C2=C(C(C)=O)C[C@@](O)(C(=O)OC)C(=O)N2[C@@H]1c1ccccc1 | 0.5 and 0.54 | -1.89 (inactive) and -2.55 (inactive) | -1.51 (inactive) and 0.956 (inactive) | -0.557 (inactive) and -0.986 (inactive) | 0.781 (inactive) | -1.29 (inactive) and -2.02 (inactive) | -0.0507 (inactive) and 0.915 (inactive) | 0.0063 (inactive) and -1.49 (inactive) | 1.28 and 0.192 | 0.215 and -0.005
7 | CN1C(=O)C2CC=C([C@H]3Oc4ccccc4S(=O)(=O)N4CCC[C@@H]34)CC2C1=O (stereo not given in full) | -0.448 and 0.0011 | 0.325 (inactive) and 0.478 (inactive) | -0.391 (inactive) and -0.44 (inactive) | 0.341 (inactive) and -0.0294 (inactive) | -0.0582 (inactive) and 0.0481 (inactive) | 0.961 (inactive) and 1.32 (inactive) | 0.563 (inactive) and 0.831 (inactive) | 0.111 (inactive) and 0.0952 (inactive) | -0.801 and -0.0821 | -0.245 and -0.244
8 | C=CCN(C(=O)C1N(CCCCCCO)C(=O)C2C(C(=O)O)C3C=CC21O3)C(C)(C)C (stereo not given) | -1.01 and -0.273 | 0.158 (inactive) and 0.0807 (inactive) | -0.184 (inactive) and -0.49 (inactive) | -0.708 (inactive) and -0.59 (inactive) | -0.401 (inactive) and -0.484 (inactive) | -0.37 (inactive) and -1.03 (inactive) | -0.739 (inactive) and -0.371 (inactive) | -0.467 (inactive) and -0.281 (inactive) | -0.106 and -0.445 | -0.227 and -0.231
9 | C=CCN(CCCC)C(=O)C1N(CCOCCO)C(=O)C2C(C(=O)O)C3C=CC21O3 (stereo not given) | -0.171 and -0.143 | 0.492 (inactive) and 1.27 (inactive) | -0.451 (inactive) and -0.748 (inactive) | 0.457 (inactive) and 0.856 (inactive) | 0.413 (inactive) and 0.261 (inactive) | -0.119 (inactive) and 0.178 (inactive) | 0.127 (inactive) and -0.229 (inactive) | -0.11 (inactive) and -0.406 (inactive) | -0.472 and -0.68 | 0.0258 and -0.304
10 | C[C@@H]1CC[C@@H](C(=O)O)N[C@H]1c1ccc(-c2ccco2)cc1 | 0.443 | -0.319 (inactive) | 0.603 (inactive) | 0.268 (inactive) | -0.151 (inactive) | -0.0212 (inactive) | 0.127 (inactive) | -0.551 (inactive) | 0.285 | 0.012
11 | C=CCN1C(=O)[C@]2(O[C@H](CCn3cc(CCO)nn3)[C@@H]([Si](C)(C)c3ccc(OC)cc3)[C@@H]2C)c2cc(N3C(=O)c4cccc5cccc3c45)ccc21 | -6.38 and -6.41 | 1.99 (inactive) and 1.56 (inactive) | -9.01 (active) and -9.12 (active) | 1.19 (inactive) and 1.35 (inactive) | 0.355 (inactive) and 1.15 (inactive) | 4.03 (inactive) and 3.23 (inactive) | 1.91 (inactive) and 1.72 (inactive) | 0.906 (inactive) and 0.389 (inactive) | -6.26 and -6.25 | -0.178 and 0.0256
12 | CCOC(=O)CCN1C(=O)[C@H]2[C@H]3[C@H](O)[C@H](O)CC(=NNC(=O)OCC)[C@@H]3CC[C@H]2C1=O | -0.346 | -0.762 (inactive) | -0.994 (inactive) | -0.31 (inactive) | -0.531 (inactive) | -0.382 (inactive) | 0.202 (inactive) | 0.526 (inactive) | -1.74 | 0.116
13 | O=C(NN=C1C[C@@H](O)[C@@H](O)[C@@H]2[C@@H]3C(=O)N(Cc4ccc5c(c4)OCO5)C(=O)[C@@H]3CC[C@H]12)OCc1ccccc1 | -0.0124 | 0.0375 (inactive) | -0.203 (inactive) | -1.62 (inactive) | -0.437 (inactive) | 0.273 (inactive) | 0.883 (inactive) | 1.4 (inactive) | -0.2 | 0.106
14 | C=CCN(C(=O)C(c1cccs1)N(C(=O)/C=C\C(=O)O)c1c(Cl)cccc1CO)C(C)(C)C (stereo not given) | -0.842 and -0.839 | 0.0318 (inactive) and -0.393 (inactive) | -0.525 (inactive) and -0.895 (inactive) | -1.77 (inactive) and -0.93 (inactive) | -0.304 (inactive) and -0.677 (inactive) | -0.107 (inactive) and -0.495 (inactive) | -0.514 (inactive) and -0.291 (inactive) | -0.372 (inactive) and -0.102 (inactive) | -0.554 and -1.29 | -0.191 and 0.1
15 | C=C[C@@H](C)[C@H](O)c1ccc(O)c2ccccc12 | 0.127 and 0.0729 | -8.76 (active) and -8.55 (active) | -0.683 (inactive) and -0.737 (inactive) | -0.94 (inactive) and -0.709 (inactive) | 0.483 (inactive) and 0.79 (inactive) | -0.638 (inactive) and -0.599 (inactive) | 0.479 (inactive) and 0.435 (inactive) | 0.008 (inactive) and 0.189 (inactive) | -0.861 and -0.602 | -0.0893 and 0.0773
16 | C=CCN(C(=O)C1N(C(C)(C)CO)C(=O)C2C(C(=O)O)C3C=CC21O3)C(C)(C)C (stereo not given) | -0.724 and -0.381 | 1 (inactive) and 0.053 (inactive) | -0.638 (inactive) and 0.113 (inactive) | 1.3 (inactive) and -0.307 (inactive) | -0.456 (inactive) and 0.109 (inactive) | 1.16 (inactive) and 1.25 (inactive) | -0.706 (inactive) and 0.32 (inactive) | -0.687 (inactive) and 0.356 (inactive) | -0.319 and -0.0012 | -0.326 and -0.212
17 | C=CCN(C(=O)C1N(C(C)(C)CO)C(=O)C2C(C(=O)O)C3C=CC21O3)c1ccc(OC)cc1 (stereo not given) | 0.489 and -0.143 | -0.684 (inactive) and 0.362 (inactive) | 1.01 (inactive) and 0.128 (inactive) | 0.2 (inactive) and -2.13 (inactive) | -0.786 (inactive) | 0.643 (inactive) and 1.4 (inactive) | 1.33 (inactive) and 0.347 (inactive) | 1.09 (inactive) and 0.546 (inactive) | 0.592 and -0.39 | -0.0771 and -0.0663

From PubChem BioAssay
